Bioassay records as filed in PubChem BioAssay.
IL-1B inflam inh = qHTS for Inhibitors of Inflammasome Signaling: IL-1-beta AlphaLISA Primary Screen; activity change, % at 57.5 µM; THP-1 LPS/ATP IL-1B secretion, AlphaLISA, 16 h; active compounds read low; hit rate 4.7% among 360,000; in the data active = activity change below about -50%; inconclusive = mostly about -30% to -49%
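Secreted IL-1B measured by AlphaLISA bead assay after 16 h compound exposure of THP-1 cells; compounds (final up to 57.5 uM) added 1 h before LPS (250 ng/mL) and ATP (1.25 mM) stimulation; lower signal means less secretion.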
TDP1 block = qHTS Assay for Inhibitors of Tyrosyl-DNA Phosphodiesterase (TDP1); Potency, µM (top dose mostly 130 µM), actives largely listed as inhibitors; Tyrosyl-DNA phosphodiesterase 1 (Homo sapiens), Q9NUW8; hit rate 0.28% among 350,000; recombinant TDP1, AlphaScreen DNA substrate cleavage; also: nearly all actives have a fitted effect of over 40% in size
Target sequence (Q9NUW8 whole entry, looked up): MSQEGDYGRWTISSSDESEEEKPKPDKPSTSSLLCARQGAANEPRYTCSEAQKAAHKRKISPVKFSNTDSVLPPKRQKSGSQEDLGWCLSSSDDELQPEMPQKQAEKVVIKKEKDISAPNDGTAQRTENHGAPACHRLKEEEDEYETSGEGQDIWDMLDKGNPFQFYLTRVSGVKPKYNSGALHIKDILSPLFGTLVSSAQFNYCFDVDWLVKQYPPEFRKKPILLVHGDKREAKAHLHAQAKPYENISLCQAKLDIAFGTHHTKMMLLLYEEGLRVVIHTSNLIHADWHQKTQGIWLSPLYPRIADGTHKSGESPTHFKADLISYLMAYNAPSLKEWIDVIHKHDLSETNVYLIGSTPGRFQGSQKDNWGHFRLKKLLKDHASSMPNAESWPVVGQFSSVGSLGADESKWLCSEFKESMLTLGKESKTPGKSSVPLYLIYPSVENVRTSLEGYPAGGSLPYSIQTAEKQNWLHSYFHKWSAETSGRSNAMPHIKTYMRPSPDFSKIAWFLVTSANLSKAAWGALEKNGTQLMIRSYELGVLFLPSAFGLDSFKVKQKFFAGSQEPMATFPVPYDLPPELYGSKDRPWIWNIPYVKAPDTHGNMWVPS
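Signal: AlphaScreen proximity between streptavidin donor and anti-FITC acceptor beads on intact substrate. Reaction: Tdp1 1 nM, substrate 15 nM final, 5 min RT after 15 min compound preincubation.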
DT40 TDP1 CPT = qHTS for Inhibitors of human tyrosyl-DNA phosphodiesterase 1 (TDP1): qHTS in cells in presence of CPT; chicken DT40 Tdp1-/-;hTDP1 cells + 20 nM CPT, ATP luminescence, 48 h; Potency, µM (series often up to 46.2 µM), hits mostly inhibitors; hit rate 12% among 420,000; also: nearly all actives have a fitted effect of over 55% in size
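Chicken DT40 Tdp1-/- cells stably complemented with human TDP1 were seeded at 400 cells/well in medium containing 20 nM camptothecin, exposed to pin-transferred compounds, and grown at 37 °C for at least 48 hr. Viability was read as ATP luminescence.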
Giardia kill = Small Molecules that selectively kill Giardia lamblia: qHTS; Giardia lamblia trophozoite viability; activity change, % at 7.66 µM, hits read low; hit rate 0.15% among 340,000; AID 540267, 2011; in the data active = activity change below about -80%; inconclusive = between about -30% and that limit;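 also: parasites exposed to compound for two days anaerobically before the ATP read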
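Trophozoites 100 cells/well + cpd; 48 hrs, 37 deg C, anaerobic. ATPLite 1-Step added, 15-30 min RT, luminescence read (ATP-based viability).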
TDP1 cell noCPT = qHTS for Inhibitors of human tyrosyl-DNA phosphodiesterase 1 (TDP1): qHTS in cells in absence of CPT; DT40 Tdp1-/- hTDP1 cells, no CPT, ATP luminescence, 48 h; Potency, µM (top dose mostly 46.2 µM), usual class: inhibitors; hit rate 15% among 420,000; also: nearly all actives have a fitted effect of over 55% in size
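Growth of hTDP1-complemented DT40 Tdp1-knockout cells is measured by ATP luminescence after at least 48 hr compound exposure at 37 °C, with DMSO substituting for the 20 nM CPT used in the parallel screen.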
ELG1 DNA repair = qHTS screen for small molecules that inhibit ELG1-dependent DNA repair in human embryonic kidney (HEK293T) cells expressing luciferase-tagged ELG1; HEK293T ELG1-luciferase reporter, luminescence, 16 h; DNA damage induced by 5-fluorouridine; Potency, µM (highest dose often 46.1 µM), usual class: inhibitors; hit rate 2.3% among 330,000; also: nearly all actives have a fitted effect of over 55% in size
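DMSO vehicle served as the neutral condition. Each well held 2,000 cells given 5-fluorouridine plus compound; after 16 hr at 37 °C/5% CO2, ONE-Glo was added and luciferase measured 30 min later.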
Of the large screens only hits and unclear results are named; the others gave an inactive call. The list is not random: actives were taken first. Their share in the collection is about 19%. Unless noted, calls follow the shape of the dose curve; as a rule, active = well fitted curve in the direction sought with a large enough effect; inconclusive = small, poorly fitted or top-dose-only effect, or another doubt; inactive = no such curve, though single readings can be large; an effect the other way counts as inactive or inconclusive.

COc1cccc(OC)c1OCCCCCc1c(C)n[nH]c1C	DT40 TDP1 CPT inconclusive, TDP1 cell noCPT inconclusive
Cc1ccc2nc(NC(=O)CSc3nc(=O)n(CCN(C)C)c4c3CCCC4)sc2c1	TDP1 cell noCPT inconclusive
N#Cc1cccc(-c2ccc3ncnc(N4CCNCC4)c3c2)c1	TDP1 cell noCPT inconclusive (no result: IL-1B inflam inh, TDP1 block, Giardia kill, ELG1 DNA repair)
Cc1noc(C)c1CSc1nc2ccccc2c(=O)n1-c1ccc(Cl)cc1	DT40 TDP1 CPT 18µM, TDP1 cell noCPT 15µM, ELG1 DNA repair inconclusive
O=C(COc1ccc2c3c(c(=O)oc2c1)CCC3)N1CCCCC1	ELG1 DNA repair inconclusive (no result: TDP1 block)
COc1cccc(CN2C(=O)C(C)N(C(=O)c3c(F)cccc3F)c3ccccc32)c1 (stereo unspecified)	DT40 TDP1 CPT 23.1µM, TDP1 cell noCPT 10.3µM, ELG1 DNA repair inconclusive (no result: TDP1 block)
COc1cc(C(=O)N2Cc3cc4ccccc4nc3C2C)cc(OC)c1OC (stereo unspecified)	TDP1 cell noCPT inconclusive (no result: TDP1 block, Giardia kill, ELG1 DNA repair)
O=S1(=O)c2cccc3cccc(c23)N1Cc1nnc(-c2ccccc2Br)o1	DT40 TDP1 CPT 14.6µM, TDP1 cell noCPT 18.4µM, ELG1 DNA repair 23.1µM
CCOc1ccccc1C(=O)Nc1c(NC)c2ccccc2oc1=O	TDP1 cell noCPT inconclusive (no result: IL-1B inflam inh, Giardia kill, ELG1 DNA repair)
COc1cc(CN(C2CCCCC2C)S(=O)(=O)c2ccc(S(=O)(=O)NC3CC3)cc2)cc(OC)c1OC (stereo unspecified)	DT40 TDP1 CPT inconclusive, TDP1 cell noCPT inconclusive, ELG1 DNA repair 18.4µM
COC(=O)c1cccc(C#CC(NP(=O)(c2ccccc2)c2ccccc2)c2ccccc2)c1 (stereo unspecified)	IL-1B inflam inh -64.2, DT40 TDP1 CPT 25.9µM, TDP1 cell noCPT inconclusive, ELG1 DNA repair inconclusive
Cc1cn([C@H]2C[C@H](O)[C@@H](COS(=O)(=O)O)O2)c(=O)[nH]c1=O	DT40 TDP1 CPT 3.7µM, Giardia kill inconclusive, TDP1 cell noCPT 1.6µM
O=c1oc2ccc(NS(=O)(=O)c3cccc4cccnc34)cc2s1	DT40 TDP1 CPT 20.6µM, TDP1 cell noCPT 23.1µM (no result: TDP1 block)
O=C(CNC(=O)c1ccccn1)N=Nc1c(O)[nH]c2ccccc12	DT40 TDP1 CPT inconclusive, TDP1 cell noCPT 15µM, ELG1 DNA repair inconclusive
COCCN(C(=O)COC(=O)c1ccccc1Oc1ccccc1)c1c(N)n(Cc2ccccc2)c(=O)[nH]c1=O	none
Cn1c(=O)c(C(=O)NCC2CCCO2)c(O)c2ccccc21 (stereo unspecified)	TDP1 cell noCPT inconclusive, ELG1 DNA repair inconclusive
CCC(C)n1c(SCc2c(F)cccc2Cl)nc2ccsc2c1=O (stereo unspecified)	DT40 TDP1 CPT 4.1µM, TDP1 cell noCPT 5.8µM (no result: IL-1B inflam inh, Giardia kill, ELG1 DNA repair)
CCNC(=S)N=Nc1c(O)[nH]c2ccc([N+](=O)[O-])cc12	DT40 TDP1 CPT 3.26µM, TDP1 cell noCPT 4.11µM, ELG1 DNA repair inconclusive
COc1cccc(CN2CC(C(=O)NCCC3=CCCCC3)CCC2=O)c1 (stereo unspecified)	DT40 TDP1 CPT inconclusive, TDP1 cell noCPT inconclusive
OCCCNCc1ccc(-c2ccccc2)cc1	none
CCN(C(=O)Cn1cc(C(=O)C(=O)N2CCOCC2)c2ccccc21)c1ccccc1	none
O=C(Nc1ccc(Cl)cc1)Nc1ccc(N2CCOCC2)cc1	DT40 TDP1 CPT inconclusive, TDP1 cell noCPT 18µM, ELG1 DNA repair inconclusive
CCc1ccc(-n2c(SCC(=O)NC(C)CC)nc3n[nH]c(C)c3c2=N)cc1 (stereo unspecified)	DT40 TDP1 CPT 5.8µM, TDP1 cell noCPT 5.2µM (no result: IL-1B inflam inh, Giardia kill, ELG1 DNA repair)
COc1cccc(-c2nc(-c3ccc(Br)o3)no2)c1	ELG1 DNA repair inconclusive
Cc1ccc(S(=O)(=O)N(C)C)cc1-n1c(SCC(=O)N(C)C)nc2ccccc2c1=O	none
COc1ccc(S(=O)(=O)N2CCCC(C(F)(F)F)C2)cc1 (stereo unspecified)	none
CCC(=O)N1CCc2cc(S(=O)(=O)CCC(=O)NCc3ccco3)ccc21	TDP1 cell noCPT 2.9µM
